Compounds with a hit are over-represented: about 13% of the library has one in this group of screens.
USP8 block = blocks human USP8 ubiquitin-rhodamine cleavage; P40818; purified USP8, Ub-rhodamine cleavage fluorescence, 30 min; inhibition, % at 20 µM; actives 4.2% (n = 47,000)
USP28 block = human USP28 deubiquitinase inhibition | actives 3% (n = 47,000) | AID 1645857 | inhibition, % at 25 µM | purified USP28, Ub-rhodamine cleavage fluorescence, 30 min
OTUD3 inh = human OTUD3 deubiquitinase inhibition | Q5T2D3 | purified OTUD3, Ub-rhodamine fluorescence, 2 h | inhibition, % at 25 µM | actives 0.7% (n = 47,000) | AID 1645858
USP30 inh = inhibitors of human USP30 deubiquitinase | inhibition, % at 25 µM | actives 5.3% (n = 47,000) | purified USP30, Ub-rhodamine cleavage fluorescence | AID 1645860
Target sequence (Q70CQ3 whole entry, looked up): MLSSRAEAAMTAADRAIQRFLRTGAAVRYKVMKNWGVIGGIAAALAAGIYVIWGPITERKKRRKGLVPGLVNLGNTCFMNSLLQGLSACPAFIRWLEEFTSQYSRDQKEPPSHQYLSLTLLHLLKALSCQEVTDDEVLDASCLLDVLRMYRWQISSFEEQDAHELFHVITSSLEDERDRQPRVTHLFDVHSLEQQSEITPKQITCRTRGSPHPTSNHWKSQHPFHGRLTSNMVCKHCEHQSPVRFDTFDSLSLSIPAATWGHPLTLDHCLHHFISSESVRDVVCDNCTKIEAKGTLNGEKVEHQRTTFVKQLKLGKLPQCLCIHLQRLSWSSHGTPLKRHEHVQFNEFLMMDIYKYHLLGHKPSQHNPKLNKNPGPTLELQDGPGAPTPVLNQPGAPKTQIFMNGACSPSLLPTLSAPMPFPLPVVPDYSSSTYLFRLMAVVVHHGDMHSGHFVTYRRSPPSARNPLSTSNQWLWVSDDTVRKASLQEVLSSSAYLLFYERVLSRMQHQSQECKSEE
USP17 block = human USP17-like deubiquitinase inhibition; actives 6.5% (n = 47,000); inhibition, % at 50 µM; purified USP17, Ub-rhodamine cleavage fluorescence, 3 h; A8MUK1
* marks the source's active call; other numbers are inactive results; · = no result shown. Rule as the data show it: active = inhibition above about 30%; inactive = the rest.

SMILES | USP8 block | USP28 block | OTUD3 inh | USP30 inh | USP17 block
Cc1c(CNCc2ccc(F)cc2)c(C(=O)O)c(C)n1-c1ccccc1 | 43.4* | -39.5 | -33.7 | -136.6 | -8.3
CCCn1c(N)c(NC(=O)c2ccc(C(F)(F)F)cc2)c(=O)n(CCC)c1=O | -67.7 | 12.0 | 2.9 | -2.0 | -4.2
O=C(c1cnc2ccccc2n1)N1CCC(S(=O)(=O)c2ccc(-c3ccco3)cc2)CC1 | 55.9* | 4.9 | -3.2 | -12.6 | 44.3*
Cc1ccc(-n2nc(C)c3c(C)cc(C(=O)NCc4cccs4)nc32)cc1 | -0.5 | 10.6 | 26.4 | 46.3* | 31.2*
Cc1ccccc1NC(=O)Cc1nnc2c(-c3nc(C4CC4)no3)cccn12 | 14.3 | -3.3 | 15.1 | -6.3 | -5.2
O=c1cc(-c2cncc(Br)c2)nc(-c2ccccc2)[nH]1 | 34.1* | 6.1 | 11.1 | 30.1* | ·
O=C(Nc1cnc(N2CCCCC2)nc1)c1cc(F)cc(F)c1 | 1.0 | 0.4 | -17.8 | -22.5 | -19.7
COc1ccc(NC(=O)Cn2c(CS(=O)(=O)c3ccc(C)cc3)nc3ccccc32)cc1 | 10.8 | 1.6 | 5.8 | 50.7* | 23.8
O=C(CCc1ccccc1)Nc1nnc(-c2ccc(Br)cc2)s1 | 20.5 | 3.0 | 27.4 | 21.7 | ·
O=C(COc1ccc(F)cc1)Nc1cc(F)c2nc(N3CCOCC3)ccc2c1 | 41.2* | -1.2 | -13.8 | -4.0 | 51.3*
COc1ccc(C(=O)c2nnn(-c3ccc(OC(F)(F)F)cc3)c2C)cc1 | 33.2* | 28.5 | 23.7 | 25.0 | 19.3
O=C(O)c1ccc(CN2CC[C@H](c3nc4ccc(F)cc4[nH]3)C2)cc1 | -6.9 | -1.3 | -1.1 | -21.8 | 0.0
COc1ccc(S(=O)(=O)Nc2ccc(Cc3ccncc3)cc2)c2ccccc12 | 42.6* | 13.2 | 1.6 | 18.3 | 7.2
Cc1ccc(-c2csc3ncn(CCCn4ccnc4)c(=O)c23)cc1 | -14.8 | -10.3 | -4.9 | -25.5 | -8.6
Cc1ccccc1NC(=O)C(NS(=O)(=O)c1ccc2c(c1)OCCO2)C(C)C (configuration not stated) | -15.8 | -0.4 | -10.2 | 7.4 | 39.8*
Cn1c(CN2CCOCC2)nnc1SCc1ccc(Cl)cc1 | 2.3 | 14.9 | 14.3 | 31.7* | 20.1
CCc1ccc(-n2nnc(C(=O)Nc3ccc(F)cc3)c2C)cc1 | 21.5 | 14.9 | 10.6 | 32.2* | 10.3
Cc1cc(C)c2c(-n3cccc3)c(C(=O)NCCc3ccc(S(N)(=O)=O)cc3)sc2n1 | -33.4 | 79.7* | -11.7 | -15.1 | 2.7
NC(=O)c1cccc(-c2cccc(C3CN(C(=O)c4ccn[nH]4)CCO3)n2)c1 (configuration not stated) | 22.3 | 3.8 | 10.1 | 18.5 | 16.1
CC(=O)Nc1nsc(N2CCC(C(=O)NCc3ccccc3Cl)CC2)n1 | -0.7 | 9.0 | 6.8 | 7.3 | 4.5
CCN1[C@H]2CCN(C(=O)CC3CC3)CC[C@@H]2Oc2ccccc2S1(=O)=O | -10.5 | 0.2 | 2.7 | 8.4 | 2.0
Cc1cc(-c2ccc(S(=O)(=O)NCc3ccc(Cl)cc3)s2)on1 | 0.5 | 59.1* | 2.6 | 59.2* | 76.5*
COc1ccc(CCn2c(-c3ccccc3C)nc3c(c(=O)c4ccccc4n3C)c2=O)cc1OC | -58.1 | 14.2 | 0.0 | 12.9 | 0.7
COc1ccccc1N1CCN(C(=O)/C=C/c2ccc(OCc3ccc(Cl)cc3Cl)cc2)CC1 | 10.6 | 4.8 | 3.9 | 30.8* | 5.8
COC1/C=C/OC2(C)Oc3c(C)c(O)c4c(c3C2=O)C(=O)C=C(NC(=O)/C(C)=C\C=C\C(C)C(O)C(C)C(O)C(C)C(OC(C)=O)C1C)C4=O (configuration not stated) | -8.6 | 8.5 | 4.2 | -60.8 | 63.9*
SMILES | USP8 block | USP28 block | OTUD3 inh | USP30 inh | USP17 block
Cc1ccccc1S(=O)(=O)N1CCC2(CC1)CCn1c(-c3cnn(C)c3)cnc12 | -118.0 | 0.5 | 8.7 | 6.6 | -11.8
Cc1cccc(CC(=O)N2C[C@@H]3C[C@H](NS(C)(=O)=O)[C@H]2C3)c1 | 1.8 | -11.9 | -10.3 | -15.9 | -7.7
Cc1c(C(=O)Nc2ccc(Cl)cc2)nnn1-c1ccc(F)cc1 | 7.2 | 10.4 | 5.4 | 23.0 | 25.8
COc1ccc(OCC(=O)Nc2cc(F)c3nc(N4CCOCC4)ccc3c2)cc1 | 6.1 | 0.4 | -36.1 | -64.9 | 10.0
Cc1ccc2nc(N3CCc4ccccc4C3)c3nncn3c2c1 | 44.7* | 33.6* | 20.5 | 27.2 | 58.9*
N#Cc1cn(CC(=O)N2CCc3ccccc32)c2ccccc12 | -109.0 | 51.9* | 2.0 | 53.3* | -18.3
COc1cccc(NC(=O)c2ccccc2NC(=O)Cc2ccccc2OC)c1 | -14.1 | -8.9 | -10.9 | -17.0 | -2.4
COc1ccc(CNS(=O)(=O)c2cc3n(c2)CCCNC3=O)cc1 | -17.3 | -12.2 | -1.5 | -15.5 | -20.9
Cc1ccc(-c2cc(C(F)F)n3ncc(C(=O)Nc4ccc(Cl)cc4)c3n2)cc1 | 7.4 | -4.0 | -0.2 | -8.1 | -1.4
CCOC(=O)c1cc2c(ccn2-c2ccc(F)cc2)n1CC(=O)N1CCN(C(=O)c2ccco2)CC1 | 16.1 | 18.0 | 9.4 | 44.8* | 36.5*
CCC1=C(c2ccc(C)cc2)S(=O)(=O)NC1=NCC(=O)NCc1ccc(OC)cc1 | -65.4 | -11.1 | -5.0 | -6.3 | -11.1
Cc1ccccc1-n1ncc2c(=O)n(CC(=O)Nc3ccc4c(c3)OCCO4)cnc21 | 2.5 | 16.0 | 11.6 | 10.3 | 30.4*
O=c1[nH]c2ccccc2nc1-c1ccccc1NS(=O)(=O)c1ccccc1 | 10.1 | 2.7 | 3.1 | 6.4 | 4.5
Cc1ccc(C(CC(=O)Nc2cccc(C)n2)N2Cc3ccccc3C2=O)cc1 (configuration not stated) | 17.1 | 14.8 | 11.5 | 0.4 | 41.4*
CC(C)n1nnc2cc(S(=O)(=O)N3CCCC(C(=O)NCCc4ccco4)C3)ccc21 (configuration not stated) | 16.7 | 7.3 | 3.9 | -30.2 | 41.6*
CCC(=O)N1CCc2cc(S(=O)(=O)NCCC(=O)NCc3ccccc3)ccc21 | -2.4 | 0.7 | -1.6 | -23.3 | -7.0
Cc1nc2ccc(C(=O)Nc3cc(Cl)cc4cccnc34)cc2nc1C | 86.7* | 9.7 | 8.7 | -11.7 | 63.5*
O=C(CCCC1=NS(=O)(=O)c2ccccc2N1)Nc1ccc(Cl)c(Cl)c1 | -0.3 | 13.2 | 12.2 | 17.0 | 34.3*
O=c1[nH]ccn2nc3c(c12)CCc1ccccc1-3 | -5.6 | · | 5.2 | · | 35.9*
COc1ccc(N(CC(=O)NCCc2ccc(S(N)(=O)=O)cc2)S(=O)(=O)c2c(C)noc2C)cc1 | -1.1 | 3.9 | 0.7 | -88.3 | -5.5
COc1ccc(NC(=O)N(C2=NCCC2)c2cccc(C)c2)cc1 | -15.2 | -1.1 | -7.0 | -0.1 | -7.8
O=C(Oc1coc(CSc2ncccn2)cc1=O)c1c(F)cccc1F | 45.5* | 19.5 | 18.6 | 21.6 | 12.3
CCCc1nc2sc3c(NCCc4ccc(OC)c(OC)c4)ncnc3c2c2c1CCC2 | -9.0 | 67.1* | -28.0 | -46.4 | -23.1
Cc1cccc(C(=O)N2CCc3c(CN4CCCC4)nn(C)c3C2)n1 | -25.7 | -16.1 | -4.8 | -39.0 | -17.7
O=C(Cn1c(COc2ccccc2)nc2ccccc21)Nc1ccc(N2CCOCC2)cc1 | 33.5* | 7.8 | 5.8 | 22.5 | 8.2
CCCn1ccc(C(=O)N2CCCCC2c2cc(=O)n3[nH]ccc3n2)n1 (configuration not stated) | -25.8 | 5.4 | 0.7 | 7.0 | -4.9
COc1ccc(CCNC(=O)COc2ncnc3oc(C)c(C)c23)cc1OC | 0.5 | 56.8* | 7.3 | -10.1 | -2.4

Screening data deposited in PubChem BioAssay by Buhrlage Lab, Dana-Farber Cancer Institute and Novartis Institutes for BioMedical Research (Cambridge, Mass).
